Our source for the z-score and composite z-score values is PubChem BioAssay.

A short description of assay [1]: E. coli DRC41 culture turbidity changes, primary screen, E. coli filamentation inducer project, strain DRC41, OD650, 48 h (AID 1152).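 Note: E. coli MC1000 strain DRC41 lacking acrAB efflux pump and sulA.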 Conditions: E. coli DRC41 (acrAB sulA), higher = more signal, called active from +8 up or from −8 down.
A short description of assay [2]: small-molecule binders of probe aLefty1, primary screen, biochemical, small-molecule microarray, 635/667 nm fluorescence (AID 1153).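 Note: score merges spot fluorescence with signal-to-noise ratio from the scanned slide images.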 To be noted: higher = more signal.
Assay [3] in a line: PSAC antagonists in infected red cells, primary screen, cell-based, P. falciparum Indochina, OD700, 1 h (AID 1154). To be noted: P. falciparum Indochina infected RBC osmotic lysis, higher = more signal, called active from +8 up or from −8 down.
Assay [4] in a line: PSAC antagonists in infected red cells, primary screen, cell-based, P. falciparum Indochina, OD700, 2 h (AID 1155).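 Note: lysis reports solute entry through the parasite surface anion channel PSAC; channel blockers reduce lysis of infected cells.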 To be noted: P. falciparum Indochina infected erythrocytes, osmotic lysis OD700; higher = more signal, called active from +8 up or from −8 down.
The nature of assay [5]: osmotic lysis modulators in infected erythrocytes, primary screen, PSAC antagonist project, cell-based, P. falciparum Indochina, OD700, 3 h (AID 1156). Conditions: higher = more signal, called active from +8 up or from −8 down.
A short description of assay [6]: PSAC antagonists in infected red cells, primary screen, cell-based, P. falciparum Indochina, OD700, 18 h (AID 1157). To be noted: P. falciparum Indochina infected erythrocytes, osmotic lysis OD700, 18 h; higher = more signal, called active from +8 up or from −8 down.
The nature of assay [7]: modulators of S6 phosphorylation in cells, primary screen, cell-based, A549, cytoblot, luminescence, serum-stimulated (AID 1158).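 Note: serum-stimulated A549 lung adenocarcinoma cells; signal is phosphorylated S6 detected by cytoblot immunostaining with HRP secondary.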 To be noted: A549 phospho-S6 cytoblot, 5 h, higher = more signal.
The target in assay [8] is NADPH oxidase 2 (Homo sapiens) (UniProt P04839). Briefly: NOX2-dependent H2O2 signal modulators, primary screen, NOX inhibitor project, cell-based, HEK293-NOX2, PMA-stimulated, Amplex Red fluorescence (AID 1159). Note: test concentration not given here. Conditions: 45 min, higher = more signal, called active from +8 up or from −8 down.
Assay [9] addresses NADPH oxidase 4 (Homo sapiens) (UniProt Q9NPH5). Briefly: NOX4-dependent H2O2 signal modulators, primary screen, NOX inhibitor project, cell-based, HEK293-NOX4, tetracycline-induced, Amplex Red fluorescence (AID 1160). To be noted: 45 min, higher = more signal, called active from +8 up or from −8 down.
For assay [10], the target named is NADPH oxidase 5 (Homo sapiens) (UniProt Q96PH1). The assay is described as follows: NOX5-dependent H2O2 signal modulators, primary screen, NOX inhibitor project, cell-based, HEK293-NOX5, Amplex Red fluorescence (AID 1161). Conditions: HEK293-NOX5, ionomycin, 45 min, higher = more signal.
Assay [11] in a line: A549 cell viability effects, profiling panel, calcein-AM fluorescence, 48 h, basal (AID 1162). Note: test concentration not given here. Conditions: higher = more signal.
Assay [12] in a line: adipocyte viability effects, profiling panel, cell-based, 3T3-L1 adipocytes, calcein-AM fluorescence, 48 h, basal (AID 1163). Note: test concentration not given here. Conditions: 3T3-L1 adipocytes viability, higher = more signal.
Assay [13] in a line: HepG2 cell viability effects, profiling panel, calcein-AM fluorescence, 48 h, basal (AID 1164). Note: test concentration not given here. To be noted: higher = more signal.
Assay [14] in a line: MM1S cell viability effects, profiling panel, calcein-AM fluorescence, 48 h, basal (AID 1165).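 Note: viability of MM1S multiple myeloma cells under basal unstimulated conditions; test concentration not given here.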 Conditions: higher = more signal.
Assay [15] can be described thus: basal RPMI8226 viability, no added stimulus, profiling panel, cell-based, calcein-AM fluorescence, 48 h, PK04 Diversity Set (AID 1166).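 Note: cells grown under basal conditions without added stimulus; test concentration not given here.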 Conditions: RPMI8226 myeloma viability, higher = more signal.
The nature of assay [16]: basal HepG2 mitochondrial membrane potential changes, profiling panel, cell-based, JC-1 fluorescence, 24 h, 100 nL compound (AID 1167). Note: test concentration not given here. Conditions: higher = more signal.
The nature of assay [17]: basal 3T3-L1 adipocyte mitochondrial potential changes, profiling panel, cell-based, JC-1 fluorescence, 3T3-L1 adipocytes, 24 h, 100 nL compound (AID 1168). Note: test concentration not given here. To be noted: JC-1 mitochondrial fluorescence, higher = more signal, called active from +8 up or from −8 down.
A short description of assay [18]: basal RPMI8226 mitochondrial membrane potential changes, profiling panel, cell-based, JC-1 fluorescence, 24 h, 100 nL compound (AID 1169). Note: test concentration not given here. Conditions: RPMI8226 myeloma, JC-1 mitochondrial potential fluorescence, higher = more signal.
Assay [19] can be described thus: basal MM1S mitochondrial membrane potential changes, profiling panel, cell-based, JC-1 fluorescence, 24 h, 100 nL compound (AID 1170). Note: test concentration not given here. Conditions: higher = more signal.
Assay [20] in a line: A549 lung cancer cell viability effects, profiling panel, resazurin fluorescence, 24 h, PK04 Diversity Set (AID 1171). Note: test concentration not given here. To be noted: higher = more signal, called active from +8 up or from −8 down. On the technique in general: The colour change of resazurin is a common sign of viable cells or microbes.

The source made the active and inactive calls.

Sequence of NADPH oxidase 2 (Homo sapiens) (P04839 whole entry, looked up): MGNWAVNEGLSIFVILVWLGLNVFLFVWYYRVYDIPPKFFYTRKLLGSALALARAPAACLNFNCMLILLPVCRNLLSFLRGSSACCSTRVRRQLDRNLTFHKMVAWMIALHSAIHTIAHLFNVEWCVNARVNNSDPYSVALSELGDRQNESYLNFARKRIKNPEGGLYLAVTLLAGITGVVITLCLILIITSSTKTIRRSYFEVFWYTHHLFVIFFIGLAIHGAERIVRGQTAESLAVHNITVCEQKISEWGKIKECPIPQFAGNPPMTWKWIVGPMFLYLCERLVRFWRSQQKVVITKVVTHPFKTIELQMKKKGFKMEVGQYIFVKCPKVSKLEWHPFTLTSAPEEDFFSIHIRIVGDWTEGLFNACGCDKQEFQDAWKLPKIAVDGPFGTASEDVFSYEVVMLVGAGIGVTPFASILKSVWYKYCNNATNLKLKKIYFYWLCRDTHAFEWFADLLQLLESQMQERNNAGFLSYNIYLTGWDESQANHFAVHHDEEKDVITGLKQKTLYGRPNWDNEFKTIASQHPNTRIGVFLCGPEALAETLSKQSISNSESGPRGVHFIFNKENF
Sequence of NADPH oxidase 5 (Homo sapiens) (Q96PH1 whole entry, looked up): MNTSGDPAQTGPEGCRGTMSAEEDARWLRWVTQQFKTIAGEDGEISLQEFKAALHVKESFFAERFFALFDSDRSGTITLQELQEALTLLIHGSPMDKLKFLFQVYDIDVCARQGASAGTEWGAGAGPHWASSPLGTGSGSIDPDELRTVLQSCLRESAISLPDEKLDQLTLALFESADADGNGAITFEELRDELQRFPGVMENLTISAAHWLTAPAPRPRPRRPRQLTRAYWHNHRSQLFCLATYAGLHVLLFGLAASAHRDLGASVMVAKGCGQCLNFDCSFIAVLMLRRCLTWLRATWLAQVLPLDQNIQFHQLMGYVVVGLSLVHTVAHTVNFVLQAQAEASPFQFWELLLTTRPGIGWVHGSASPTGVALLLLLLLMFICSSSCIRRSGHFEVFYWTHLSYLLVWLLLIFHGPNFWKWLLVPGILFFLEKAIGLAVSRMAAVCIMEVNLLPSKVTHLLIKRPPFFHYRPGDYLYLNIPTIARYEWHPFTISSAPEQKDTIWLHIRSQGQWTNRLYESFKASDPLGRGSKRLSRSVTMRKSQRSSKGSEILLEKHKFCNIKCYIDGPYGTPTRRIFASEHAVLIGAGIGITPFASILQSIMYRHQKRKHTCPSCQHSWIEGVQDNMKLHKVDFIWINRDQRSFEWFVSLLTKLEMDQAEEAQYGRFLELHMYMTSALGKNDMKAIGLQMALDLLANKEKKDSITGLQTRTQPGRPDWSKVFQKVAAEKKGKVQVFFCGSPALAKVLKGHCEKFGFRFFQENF
Sequence of NADPH oxidase 4 (Homo sapiens) (Q9NPH5 whole entry, looked up): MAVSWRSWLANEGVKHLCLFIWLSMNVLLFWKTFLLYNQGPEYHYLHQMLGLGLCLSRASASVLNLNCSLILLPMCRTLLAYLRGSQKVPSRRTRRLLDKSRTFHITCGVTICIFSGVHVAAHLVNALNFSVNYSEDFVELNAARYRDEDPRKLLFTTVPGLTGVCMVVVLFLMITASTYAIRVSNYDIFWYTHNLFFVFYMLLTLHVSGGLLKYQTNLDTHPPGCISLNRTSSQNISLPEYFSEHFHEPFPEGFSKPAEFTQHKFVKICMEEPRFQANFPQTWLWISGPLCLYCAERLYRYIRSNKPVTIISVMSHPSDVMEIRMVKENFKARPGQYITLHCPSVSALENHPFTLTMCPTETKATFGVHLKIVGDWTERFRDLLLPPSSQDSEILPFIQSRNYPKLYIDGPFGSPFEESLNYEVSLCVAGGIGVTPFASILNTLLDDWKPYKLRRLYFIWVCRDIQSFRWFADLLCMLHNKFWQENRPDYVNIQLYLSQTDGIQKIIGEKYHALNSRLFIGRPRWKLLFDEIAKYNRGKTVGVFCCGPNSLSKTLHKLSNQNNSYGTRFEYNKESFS

Take `COc1cc(NN2C(C(O)c3ccc(I)cc3)C=CC3C(=O)N(C)C(=O)C32)cc(OC)c1OC` (stereo not given): the z-score in assay [1] was -0.0511 (inactive); in [3], 0.318 (inactive); in [4], 0.168 (inactive); in [5], 1.59 (inactive); in [6] it was -0.374 (inactive); in assay [7], 1.28. Moreover, the z-score in assay [8] was -2.45 (inactive); in assay [9], -4.04 (inactive); in [10] it was -2.92; in [11] it was -0.0595; in assay [12], 0.459; in assay [13], 0.196. Also, the z-score was -0.07 in [14]; 0.24 in assay [15]; -0.461 in [16]; 0.0122 (inactive) in [17]; -0.335 in assay [18]; -0.311 in [19]. Further, the z-score in [20] is -1.42 (inactive). In assay [2], this compound gave a composite z-score of 0.125.

In the case of `CC1=C2[C@@H](CCc3ccccc3)OB(O)C[C@@H]2[C@@H]2C(=O)C=CC(=O)[C@@H]2C1`, the z-score is -0.23 (inactive) in assay [1]; 2.27 (inactive) in assay [3]; 0.229 (inactive) in [4]; 0.236 (inactive) in [5]; 0.182 (inactive) in assay [6]; 0.166 in [7]. In addition, the z-score in [8] is -0.128 (inactive); in [9], -2 (inactive); in assay [10], -3.15; in [11], -0.223; in [12] it was 0.36; in assay [13] it was -0.63. Also, the z-score in assay [14] is -3.38; in assay [15], -3.64; in assay [16], -3.63; in assay [17], -1.5 (inactive); in [18], -1.12; in assay [19], -2.78. In addition, the z-score in assay [20] was -0.247 (inactive). Moreover, the composite z-score in assay [2] turned out to be 0.0402.

With `CCCCC(CC)C(O)C1C=CC2C(=O)NC(=O)C2N1Nc1ccccn1` (stereo not given), the z-score is -0.757 (inactive) in assay [1]; 1.68 (inactive) in assay [3]; 0.648 (inactive) in assay [4]; 0.186 (inactive) in assay [5]; 0.408 (inactive) in assay [6]; -0.606 in assay [7]. In addition, the z-score in assay [8] is 0.201 (inactive); in [9], -3.35 (inactive); in assay [10] it was -2.14; in assay [11], 0.373; in [12] it was -0.131; in assay [13], 1.12. Besides, the z-score is -0.11 in assay [14]; 0.581 in [15]; 0.0822 in assay [16]; -0.506 (inactive) in [17]; 0.713 in assay [18]; -0.792 in assay [19]. Besides, the z-score in [20] was -0.858 (inactive). Further, the composite z-score in [2] was -0.0754.

As for `CN(C)C(=O)[C@@]1(Cc2ccccc2N=[N+]=[N-])N=C(c2ccc(OCCCO)cc2)O[C@H]1c1ccccc1N=[N+]=[N-]`, the z-score in assay [1] was 0.0086 (inactive); in assay [3] it was 31.3 (active); in [4], 29.7 (active); in assay [5], 2.54 (inactive); in [6] it was 3.39 (inactive); in assay [7] it was 0.246. Further, the z-score in [8] is -1.34 (inactive); in [9] it was -0.493 (inactive); in assay [10], -2; in assay [11], -0.0639; in assay [12] it was 1.45; in [13], -1.38. Besides, the z-score in assay [14] was -3.16; in assay [15], -4.47; in [16], 1.45; in [17], 0.918 (inactive); in assay [18], -1.26; in assay [19], -1.03. Further, the z-score in assay [20] was -0.406 (inactive). This compound also returned a composite z-score in assay [2] of -0.213.

On to `COc1ccc(CCNC(=O)[C@@H]2c3ccccc3C(=O)N(Cc3ccccc3C(F)(F)F)[C@H]2c2ccc(CO)cc2)cc1`, for which the z-score in [1] was 0.163 (inactive); in [3], 3.68 (inactive); in assay [4] it was 0.252 (inactive); in assay [5], 1.73 (inactive); in assay [6], 0.694 (inactive); in assay [7], -0.366. Also, the z-score is -0.536 (inactive) in [8]; -2.38 (inactive) in assay [9]; -3.69 in assay [10]; 0.0059 in assay [11]; -0.513 in assay [12]; 0.106 in assay [13]. In addition, the z-score in assay [14] is -0.601; in [15], -0.0978; in [16], 1.2; in assay [17] it was 0.996 (inactive); in assay [18] it was -0.667; in assay [19], 0.00958. In assay [20], the z-score is 2.22 (inactive). In assay [2], the composite z-score is -0.144.

As to `CN(C)C(=O)[C@@]1(CCC(=O)OC(C)(C)C)N=C(c2ccc(OCCCO)cc2)O[C@H]1c1ccccc1N=[N+]=[N-]`, the z-score in [1] is 0.0366 (inactive); in [3] it was 32.9 (active); in [4], 32.2 (active); in assay [5], 1.78 (inactive); in assay [6], 3.02 (inactive); in assay [7], -0.192. Moreover, the z-score in [8] is -3.57 (inactive); in assay [9] it was 0.0136 (inactive); in assay [10] it was -1.97; in assay [11], 0.186; in assay [12] it was 0.727; in [13], -0.34. The z-score in assay [14] is -0.956; in assay [15], 0.0691; in assay [16], 1.45; in assay [17] it was -0.371 (inactive); in assay [18] it was -0.432; in assay [19], -0.0283. In addition, the z-score in assay [20] was 0.966 (inactive). Further, in [2], the composite z-score is 0.646.

In the case of `COCCOC(=O)N1C(=O)[C@@]2(c3cc(C#Cc4ccc(OC)cc4)ccc31)[C@H](C(=O)N1CCc3cc(OC)c(OC)cc3C1)[C@H]1C(=O)O[C@H](c3ccccc3)[C@H](c3ccccc3)N1[C@@H]2c1ccc(O)cc1`, the z-score in assay [1] was 0.515 (inactive); in assay [3], 1.74 (inactive); in [4], 0.402 (inactive); in assay [5], 0.295 (inactive); in assay [6] it was 0.285 (inactive); in [7], 0.269. Moreover, the z-score in assay [8] was 0.987 (inactive); in [9], -1.37 (inactive); in assay [10], 0.321; in assay [11], -0.0326; in assay [12], 0.376; in [13] it was 0.97. In addition, the z-score in assay [14] is 0.175; in [15], -0.393; in assay [16], -0.177; in assay [17] it was 0.302 (inactive); in assay [18], -0.185; in assay [19] it was 0.516. In addition, the z-score in assay [20] is 0.361 (inactive). The compound also had a composite z-score in assay [2] of 1.05.

Consider `CN1C(=O)C2C=CC(C(O)c3ccc(F)cc3)N(N3CCCCC3)C2C1=O` (stereo not given), for which the z-score is -1.37 (inactive) in [1]; 1.02 (inactive) in assay [3]; 1.14 (inactive) in assay [4]; 0.772 (inactive) in [5]; 1.2 (inactive) in [6]; -1.08 in assay [7]. The z-score is 0.0457 (inactive) in assay [8]; -0.751 (inactive) in [9]; -1.35 in [10]; -1.1 in assay [11]; -1.24 in [12]; -0.572 in assay [13]. Besides, the z-score in assay [14] is -1.05; in assay [15] it was 0.0924; in assay [16], -1.43; in assay [17], -0.487 (inactive); in assay [18], 0.00989; in [19], -0.118. In addition, the z-score in assay [20] is -0.707 (inactive). Moreover, in assay [2], the composite z-score turned out to be 0.604.
